Measurements published in ChEMBL document CHEMBL3988442, “University of Dundee, Small-Polar-MMV Screening Library” (2021).

Key:
[1] = target: T1, Aspartate--tRNA(Asp/Asn) ligase (Mycobacterium tuberculosis (strain ATCC 25618 / H37Rv)) (UniProt P9WFW3); assay: Assay for Asp RNA synthetase-1 from Mycobacterium tuberculosis; assay type: functional; parameters: scale not given: direction of the effect not stated beside the values; conditions: 30 µM; further: in the data most compounds retested in dose-response had high values
T1 sequence (whole entry): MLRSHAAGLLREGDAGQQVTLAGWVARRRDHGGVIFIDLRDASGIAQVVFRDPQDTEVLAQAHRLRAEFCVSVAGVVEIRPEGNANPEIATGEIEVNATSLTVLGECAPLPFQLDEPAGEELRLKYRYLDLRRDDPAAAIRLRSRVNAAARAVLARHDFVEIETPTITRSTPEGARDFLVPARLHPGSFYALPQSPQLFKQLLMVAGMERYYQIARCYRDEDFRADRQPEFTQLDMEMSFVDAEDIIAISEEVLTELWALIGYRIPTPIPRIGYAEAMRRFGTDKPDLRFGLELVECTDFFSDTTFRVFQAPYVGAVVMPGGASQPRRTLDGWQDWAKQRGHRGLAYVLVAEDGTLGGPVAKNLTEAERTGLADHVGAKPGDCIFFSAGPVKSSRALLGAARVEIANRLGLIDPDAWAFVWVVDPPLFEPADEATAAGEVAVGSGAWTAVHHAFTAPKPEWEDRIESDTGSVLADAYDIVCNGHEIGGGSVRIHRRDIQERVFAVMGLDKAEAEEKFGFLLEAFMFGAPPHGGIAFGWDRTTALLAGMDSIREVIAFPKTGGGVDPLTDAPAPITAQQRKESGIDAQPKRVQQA

[2] = target: Shiga toxin 2 (Escherichia coli O157:H7) (UniProt P09385+P09386); assay: E. coli 0.157:H7 Shiga Toxin SOP - stx2 screening assay; assay type: functional; parameters: scale not given: direction of the effect not stated beside the values; conditions: 30 µM

Compound | Percent Effect [1] | Percent Effect [2]
Cc1[nH]ncc1CCCNC(=O)Nc1ccc(C#N)cc1 | 0.993% | -61.3%
Cc1ccc(-c2ncc(C(=O)NCCNC(=O)C(C)C)s2)c(C)c1 | 2.19% | 11.7%
CCCNC(=O)c1cnc(N(C)C)nc1COC | -0.929% | -6.54%
COc1ccc(CC(=O)N2CCCCC2Cn2cccn2)cc1OC (configuration not stated) | -2.34% | -6.84%
COc1cccc2c1OCC(NC(=O)NC1CCN(C3CC3)CC1)C2 (configuration not stated) | -3.21% | 3.63%
COc1cc(CNCc2c(C)nn(C)c2N(C)C)ccc1C | -3.09% | 9.03%
CN(C)C(=O)N1CCN(Cc2nnc(C(C)(C)C)o2)CC1 | -2.73% | 3.28%
Cc1nnc(NC(=O)CN(C)CC2CCCN2c2cccnn2)s1 (configuration not stated) | 0.577% | -34.1%
COCCNS(=O)(=O)c1cccc2c1CN(C(=O)c1ccccc1)CC2 | -2.79% | -27.5%
CC(O)(CN1CCC2(CC1)OCCO2)c1cccc(C(F)(F)F)c1 (configuration not stated) | 1.23% | -7.35%
CN(C)C(=O)[C@H]1C[C@@H]2CCN(C3CCOCC3)C[C@H]2O1 | -3.87% | -13.4%
O=C1COc2c(cccc2C(=O)N2CCCCC2Cn2cccn2)N1 (configuration not stated) | -0.721% | 27.1%
Cc1nc(C2CCCN2C(=O)c2cc3c(s2)CCCC3)no1 (configuration not stated) | -1.23% | 23.4%
Cc1ccc2c(n1)N(C)CCN(C(=O)NC1CC1)C2 | 7.86% | -7.89%
CC1c2ncc(COc3cccnc3)n2CCN1C(=O)Cc1ccco1 (configuration not stated) | -1.45% | -2.51%
CCc1ncncc1C(=O)N1CCN(Cc2ccco2)CC1 | 3.68% | 8.73%
Cc1ccc(S(=O)(=O)NC(=O)c2c(C)noc2C(C)C)cc1C | 1.59% | 8.34%
CC(C)(C)C(O)CN1CCN(C(=O)c2cccc3ncccc23)CC1 (configuration not stated) | 0.278% | -208%
CC1CCCN(Cc2csc(-c3ncccn3)n2)CC1 (configuration not stated) | -2.94% | -26.7%
COc1ccc(-c2nc(CN3CC(n4nc(C)cc4C)C3)no2)cc1 | 5.02% | -49.6%
CN(C)c1ncnc2c1CCN(CC1CCOC1)CC2 (configuration not stated) | -1.82% | -26.9%
CN1CCC/C1=N\S(=O)(=O)c1ccc(NC(=O)c2cccs2)cc1 | -0.972% | -166%
Cc1nc(C)n(CC2CCCN(c3ncnc4sccc34)C2)n1 (configuration not stated) | 1.08% | 21.2%
Cc1noc(C2CCN(C(=O)CCc3nccs3)CC2)n1 | -2.48% | -79.2%
CCN(CC)CCNC(=O)c1cc(C(C)C)nc(N2CCCC2)n1 | 2.18% | -34%
O=C(C1=CCCC1)N1CCC[C@]2(C[C@@H](Oc3ncccc3F)CO2)C1 | 0.0684% | 7.81%

Compound | Percent Effect [1] | Percent Effect [2]
Cc1cc(CN(C)C(=O)c2ccnc(N(C)C)c2)no1 | -3.84% | -18.4%
CCn1nc(C)c2ncnc(NCCCN3CCOCC3)c21 | -3.37% | -33.6%
Cc1ccc(C(=O)N2CCC3(CC2)CC(N2CCCC2)C3)cc1 | 0.137% | -9.41%
Cc1cnn(CCNCC(O)COc2ccc(C#N)cc2)c1 (configuration not stated) | 1.2% | -30.5%
O=C1[C@@H]2CCN(Cc3ccoc3)C[C@@H]2OCCN1Cc1cccnc1 | -0.368% | -11.5%
COc1ccc(CN(C)[C@@H]2CN(C(=O)c3cccs3)C[C@H]2O)cc1 | -4.54% | 12%
COCCNC(=O)[C@H]1CN(c2nnc(C)s2)C[C@H]2OCC[C@@H]12 | -1.22% | -23.9%
Cc1ccccc1CN1CCCN(C2CCOC2=O)CC1 (configuration not stated) | -0.409% | 15%
Cc1ccc(C2CCCN2Cc2nc3c(cnn3C)c(=O)[nH]2)cc1C (configuration not stated) | -1.66% | -9.34%
Cc1cc(C)cc(C2(C(=O)NC(C)Cn3ccnc3)CC2)c1 (configuration not stated) | -2.37% | -14.1%
O=S(=O)(Nc1cnn(C2CCOCC2)c1)c1ccc2c(c1)CCO2 | 0.452% | -15.1%
Cc1cc(NC(=O)CCN(CC2CCOC2)C2CC2)no1 (configuration not stated) | -6.8% | -16.3%
CC(C)=CCN1CCC(c2nccn2Cc2cscn2)CC1 | -3.28% | 22.8%
CSCC(=O)N1CCC2(CC1)c1ccccc1CC2O (configuration not stated) | 0.357% | -32.5%
CC(C)Cc1noc(CN2CCOCC2)n1 | -2.59% | 29.5%
Cc1nc(C(C)C)sc1C(=O)NS(=O)(=O)c1ccc(C#N)cc1 | -3.09% | 0.0303%
O=C(Cc1csc(-c2ccc(Cl)cc2)n1)NC(C(=O)O)c1ccccc1 (configuration not stated) | 1.86% | -21.9%
CCCn1[nH]cc/c1=N\C(=O)CN1CCc2c(nc(C(C)C)n2C)C1 | 1.84% | 1.47%
CCc1cnc(CN2CCC(N(C)Cc3noc(C4CC4)n3)C2)o1 (configuration not stated) | -1.09% | -33.4%
COc1c(CNCc2ccc(C(=O)NC3CC3)cc2)c(C)nn1C | -3.68% | -14.2%
CCN1CCC(NC(=O)CN2CCCC2Cn2cncn2)CC1 (configuration not stated) | -1.82% | -12.3%
Cc1cc(-c2nn(C)c(Cl)c2CN2CCOCC(O)C2)no1 (configuration not stated) | -2.42% | 16.3%
O=C(NCc1cc[nH]n1)NCC(O)c1ccc(F)cc1F (configuration not stated) | 4.01% | -25%
Cc1cc(-c2nnn(CCNS(C)(=O)=O)n2)ccc1F | -2.07% | -10.6%
CC(=O)N1CCN(c2cc(-c3ccccc3)nc3c(C)c(C)nn23)CC1 | 2.46% | -33.1%
